Reference: PubChem BioAssay AID1628 (Sanford-Burnham Center for Chemical Genomics, 2009)
About 930 (0.49%) of roughly 190,000 compounds were called active.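 Rule for the calls: active = z-score of insulin promoter reporter brightness in nuclei below -3 at 5 µM, with at least 500 cells counted; inconclusive = wells with under 500 cells, flagged as toxic or sparse; inactive = the rest.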 The list shows a part of the results. Results with a measured potency or affinity are listed apart.

test: insulin promoter down-regulators in MIN6 cells, imaging, high-content screening, mouse beta cells (AID 1628); conditions: MIN6 insulin promoter GFP reporter, at 5 µM, hits give low values

z-score, inactive:
COc1ccc(CN(C(=O)c2ccc(-c3ccccc3)[nH]2)C(C(=O)NC(C)(C)C)c2ccncc2)cc1 (stereo unspecified) 2.66
CCN1/C(=C\C=C(C(C)=O)C(C)=O)Sc2ccccc21 7.73
N#C/C(C(=O)c1ccccc1)=C1/SC=C(N)N1c1ccccc1 5.96
O=C(NCc1ccccn1)C(=O)NCC(c1ccco1)N1CCN(c2ccc(F)cc2)CC1 (stereo unspecified) 1.32
COc1cccc(NC(=O)Cn2c(-c3cncs3)nc3ccccc32)c1 5.27
C1=C(N2CCOCC2)/C(=C/c2nc3ccccc3[nH]2)CC1 3.43
COc1ccc(-n2c(Cc3cccn3C)nnc2SCC(=O)Nc2cccc(C)c2C)cc1 3.05
COC(=O)CN(C(=O)CSc1nnc(-c2cccc(OC)c2)o1)c1ccc(OC)cc1 -0.85
COc1ccc2c(C)cc(SCC(=O)N(C)C3CCS(=O)(=O)C3)nc2c1 (stereo unspecified) 4.13
CC(=O)c1sc2nc(-c3cccs3)cc(C(F)(F)F)c2c1N 14.9
CC(NC(=O)/C(C#N)=C1\N=C(NC(=O)c2cccs2)c2ccccc21)c1ccccc1 (stereo unspecified) 3.96
CN(C)C(=O)CN(c1ccc2c(c1)OCO2)S(C)(=O)=O 3.6
CCOc1ccc(-n2c(=O)c3c4c(sc3n(CC(=O)NCC3CCCO3)c2=O)CCC4)cc1 (stereo unspecified) 1.12
O=c1cc(-c2ccc(O)cc2)oc2ccccc12 -0.5
CCOC(=O)CC1C(=O)NCCN1c1nc2c(C)cccn2c(=O)c1/C=C1\SC(=S)N(C(C)CC)C1=O (stereo unspecified) 9.72
N#C/C(=C\C1=C(N2CCOCC2)C(=C/c2cccc([N+](=O)[O-])c2)/CC1)C(=O)Nc1ccccc1F 3.07
O=C1C2C3C=CC(C3)C2C(=O)N1CCC(=O)N1CCc2ccccc21 (stereo unspecified) 0.52
CCN1CC=C2C(C#N)=C(N)C(C#N)(C#N)[C@H](c3cccc(OC)c3OC)[C@H]2C1 11.6
CCCCN1C(=O)/C(=C/C=C2\Oc3ccccc3N2CC)SC1=S 16.7
CCCCN1C(=O)C2(NNc3ccccc3O2)c2ccccc21 (stereo unspecified) 4.38
O=[N+]([O-])c1ccc(/C=C/C2=NN(c3ccccc3)C(c3ccco3)C2)o1 (stereo unspecified) 12.4
Fc1ccc(C2NCCn3cccc32)cc1 (stereo unspecified) 3.94
CN(C)c1ccc(C(=O)N/N=C/c2cc(Br)cc(Br)c2O)cc1 4.65
Cc1nn(C)c(C)c1NC(=O)CSc1nnc(C)n1-c1ccccc1 0.56
O=C(c1ccc2c(c1)OCO2)N1CCc2ccccc2C1 -0.76
Cc1ccc(/C(C#N)=C\c2ccc(N3CCOCC3)o2)cc1 6.7
O=C(C1=C(O)C(=O)N(c2nccs2)C1c1ccccc1)c1cc2ccccc2o1 (stereo unspecified) 13.5
Cc1ccc(CNc2ccc3c(c2)OCO3)c(C)c1 3.69
CN1CCNC(=O)C1CC(=O)NCCC1=CCCCC1 (stereo unspecified) 3.77
C/C=C/c1ccc(OCCCN2C(=O)NC(C)(C)C2=O)c(OC)c1 -0.86
N#CC1CC(c2ccc([N+](=O)[O-])cc2)=NN1c1ccc([N+](=O)[O-])cc1 (stereo unspecified) 5.36
O=c1oc2c3c4c(cc2c(C(F)(F)F)c1CCN1CCOCC1)CCCN4CCC3 7.75
CC(=O)N1CCc2cc(Br)cc(S(=O)(=O)CCC(=O)Nc3c(C)n(C)n(-c4ccccc4)c3=O)c21 2.32
Cc1cc2nc3c(=O)n(Cc4ccccc4)c(=O)[nH]c3nc2cc1N 12.1
COc1ccc(-c2cc(=O)c3cc(OC)ccc3o2)cc1 -0.37
Cc1ccc(-c2ccc(/C=C(\C#N)C(=O)Nc3cc(C)nn3-c3ccccc3)o2)cc1 3.08
COc1ccc2c(C(=O)CN(C)C3CCCCC3)c[nH]c2c1 4.45
COC(=O)[C@@H](NC(=O)Nc1cccc(OC)c1)C(C)C 3.01
CCc1ccc(NC(=O)c2cc(C(C)C)on2)cc1 3.36
O=S(=O)([O-])CCC[n+]1c(/C=C\Nc2ccccc2)oc2ccc(-c3ccccc3)cc21 3.19
c1ccc(-c2csc(-n3cnnn3)n2)cc1 3.13
O=[N+]([O-])c1ccc(N/N=C/c2ccc[nH]2)cc1 12.9
Cc1csc(SC(C)C(=O)NCC(=O)Nc2ccc(F)c(F)c2F)n1 (stereo unspecified) 4.91
N#C/C(=C\c1ccc(N2CCCCC2)o1)C(=O)Nc1cccc(Br)c1 12.9
O=C1c2cccc3c(N4CCCCC4)ccc(c23)C(=O)N1c1ccc(O)cc1 6.1
O=C(NC1C=CS(=O)(=O)C1)c1sc2ccccc2c1Cl (stereo unspecified) 3.86
Cc1cccc(-n2nnc(C(=O)NCc3ccccc3Cl)c2N)c1 1.52

z-score, active:
c1ccc(N2CCN(c3nc(NCc4ccco4)c4ccccc4n3)CC2)cc1 -3.05
CC(C)C[C@@H]1NC(=O)[C@H](C(C)C)NC(=O)c2cc([N+](=O)[O-])cc(I)c2NCC[C@@H](C(N)=O)NC1=O -5.69
COc1cccc(-c2cc(C(=O)Nc3ccc4c(c3)OCCO4)c3ccccc3n2)c1 -4.93
O=c1[nH]c(/C(Cl)=C/c2cccc(F)c2)nc2cc(C(F)(F)F)ccc12 -4.9
O=C1C=C(c2ccccc2)C[C@H](c2cccs2)[C@H]1n1nnc([N+](=O)[O-])n1 -3.36
COc1ccc(N2CCN(C(=O)CSc3nc4c(c(=O)n(C)c(=O)n4C)n3C(C)C)CC2)cc1 -3.09
Cc1cc(Cl)ccc1OCC(=O)OCC(=O)Nc1ccc(F)c([N+](=O)[O-])c1 -5.99
CC1CCc2c(C(=O)N3CCN(S(=O)(=O)c4cccs4)CC3)csc2C1 (stereo unspecified) -3.81
CCn1c(COc2ccc(=O)n(-c3ccccc3)n2)nnc1SCc1ccccc1C -4.23
Cc1ccc(-c2nnc(N3CCN(C(=O)c4ccco4)CC3)c3ccccc23)cc1 -4.39
O=C(NC(Nc1nc2ccc([N+](=O)[O-])cc2s1)(C(F)(F)F)C(F)(F)F)c1cccnc1 -3.96
O=S(=O)(c1ccc(OCC(O)CN2CCN(c3ccc(F)cc3)CC2)cc1)N1CCOCC1 (stereo unspecified) -4.17
CCCCc1c(C)nn(-c2nnc3c4ccccc4n(CC)c3n2)c1C -3.04
Cc1ccc(-c2csc(=Nc3cccnc3)n2CCCn2ccnc2)cc1C -3.01
